Holding throughout (assay): DAPPL (digital affinity profiling via proximity ligation, sequencing); 10 mM Tris-HCl pH 7.5, 50 mM NaCl, 1 mM DTT, 4% glycerol, room temperature, 30 min; GST-TFs on glutathione beads, 16-mer random dsDNA library, 0.1% formaldehyde crosslink after washing; high values mean tight binding
One assay addresses T1, FLI1 (Homo sapiens, UniProt Q01543 1-452).
T1 sequence: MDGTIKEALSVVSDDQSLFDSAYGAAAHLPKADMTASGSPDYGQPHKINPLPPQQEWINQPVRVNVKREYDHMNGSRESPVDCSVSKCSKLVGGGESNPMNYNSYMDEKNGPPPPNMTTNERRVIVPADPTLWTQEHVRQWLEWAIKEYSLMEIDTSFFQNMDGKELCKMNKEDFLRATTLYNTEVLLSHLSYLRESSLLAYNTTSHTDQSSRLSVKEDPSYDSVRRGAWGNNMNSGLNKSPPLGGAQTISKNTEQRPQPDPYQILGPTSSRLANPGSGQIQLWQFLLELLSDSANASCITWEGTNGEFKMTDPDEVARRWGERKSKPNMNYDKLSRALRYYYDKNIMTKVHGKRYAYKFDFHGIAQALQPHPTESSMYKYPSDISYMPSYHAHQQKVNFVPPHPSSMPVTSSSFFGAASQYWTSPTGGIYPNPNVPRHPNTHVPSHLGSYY
To be noted: protein: recombinant; tags: N-terminal GST; dsDNA, one strand shown. The essentials:
(§1)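 Sequencing on an Illumina NextSeq500 followed washing, crosslinking with 0.1% formaldehyde, proximity ligation (BsaI/T4 ligase, 1 h, 37 °C) and PCR amplification of pools that had been incubated for 30 min at room temperature with 200 nmole of a random double-stranded 16-mer DNA library in Tris/NaCl/DTT/glycerol buffer. Each pool held DNA-barcoded human transcription factors, expressed in yeast as GST fusions and captured on glutathione beads, plus a tag-only sample. Binding signal is a hexamer's read frequency for a factor divided by its frequency in the tag-only sample.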

A further assay has as its target T2, ELK1 (Homo sapiens, UniProt P19419 1-428).
T2 sequence: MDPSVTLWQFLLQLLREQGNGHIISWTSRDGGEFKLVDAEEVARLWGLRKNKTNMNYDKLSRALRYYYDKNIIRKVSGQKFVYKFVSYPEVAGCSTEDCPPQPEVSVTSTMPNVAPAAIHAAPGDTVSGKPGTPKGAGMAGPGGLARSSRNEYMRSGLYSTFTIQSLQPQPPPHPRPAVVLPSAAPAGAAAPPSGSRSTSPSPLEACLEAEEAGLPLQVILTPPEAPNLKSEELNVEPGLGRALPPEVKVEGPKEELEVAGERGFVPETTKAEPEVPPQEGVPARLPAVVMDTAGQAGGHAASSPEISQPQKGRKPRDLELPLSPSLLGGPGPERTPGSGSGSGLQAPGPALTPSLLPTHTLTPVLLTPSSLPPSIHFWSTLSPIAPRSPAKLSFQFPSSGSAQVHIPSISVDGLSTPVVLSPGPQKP
To be noted: protein: recombinant; tags: N-terminal GST; dsDNA, one strand shown. The method in brief:
as §1

The target in a further assay is T3, GABPA (Homo sapiens, UniProt Q06546 1-454).
T3 sequence: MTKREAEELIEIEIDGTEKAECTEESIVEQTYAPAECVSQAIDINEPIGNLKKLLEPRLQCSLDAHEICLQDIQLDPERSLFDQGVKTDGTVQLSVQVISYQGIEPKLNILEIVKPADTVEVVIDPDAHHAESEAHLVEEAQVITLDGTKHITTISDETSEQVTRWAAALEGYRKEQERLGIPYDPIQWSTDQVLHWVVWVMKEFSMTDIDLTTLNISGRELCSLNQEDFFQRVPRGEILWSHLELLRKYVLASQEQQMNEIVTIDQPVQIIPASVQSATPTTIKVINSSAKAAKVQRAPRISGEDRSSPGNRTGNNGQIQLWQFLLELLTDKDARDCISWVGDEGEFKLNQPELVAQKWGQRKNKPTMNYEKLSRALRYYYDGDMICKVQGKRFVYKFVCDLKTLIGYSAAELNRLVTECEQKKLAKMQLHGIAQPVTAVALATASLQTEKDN
To be noted: protein: recombinant; tags: N-terminal GST; dsDNA, one strand shown. The method in brief:
as §1

The next assay deals with T4, ERG (Homo sapiens, UniProt P11308 1-479).
T4 sequence: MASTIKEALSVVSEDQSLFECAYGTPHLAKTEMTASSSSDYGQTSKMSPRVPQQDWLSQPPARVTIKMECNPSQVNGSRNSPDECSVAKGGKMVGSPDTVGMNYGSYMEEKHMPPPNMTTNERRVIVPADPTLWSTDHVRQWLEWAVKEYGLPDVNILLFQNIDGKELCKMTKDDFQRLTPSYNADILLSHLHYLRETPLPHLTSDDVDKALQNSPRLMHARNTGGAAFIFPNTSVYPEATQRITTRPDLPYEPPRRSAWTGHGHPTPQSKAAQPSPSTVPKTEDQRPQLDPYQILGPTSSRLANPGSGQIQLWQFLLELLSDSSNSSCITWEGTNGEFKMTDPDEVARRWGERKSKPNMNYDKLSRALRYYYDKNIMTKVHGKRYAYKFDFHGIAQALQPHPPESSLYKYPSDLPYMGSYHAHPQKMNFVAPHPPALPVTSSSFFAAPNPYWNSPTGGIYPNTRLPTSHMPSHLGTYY
The following applies: protein: recombinant; tags: N-terminal GST; dsDNA, one strand shown. The method in brief:
as §1

For another assay, the target named is ELF1 (Homo sapiens, UniProt P32519 1-619). The following applies: protein: recombinant; tags: N-terminal GST; dsDNA, one strand shown. The method in brief: as §1
A further assay concerns the target T5, EHF (Homo sapiens, UniProt Q9NZC4 1-300).
T5 sequence: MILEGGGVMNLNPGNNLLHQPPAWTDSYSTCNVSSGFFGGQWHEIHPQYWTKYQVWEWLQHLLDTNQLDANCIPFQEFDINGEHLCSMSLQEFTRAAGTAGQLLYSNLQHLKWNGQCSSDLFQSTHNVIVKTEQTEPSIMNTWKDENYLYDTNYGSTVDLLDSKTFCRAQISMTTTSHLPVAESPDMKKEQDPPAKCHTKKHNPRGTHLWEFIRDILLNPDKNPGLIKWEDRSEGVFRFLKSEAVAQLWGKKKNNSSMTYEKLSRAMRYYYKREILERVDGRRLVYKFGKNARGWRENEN
The following applies: protein: recombinant; tags: N-terminal GST; dsDNA, one strand shown. The method in brief:
as §1

A further assay concerns the target SPIB (Homo sapiens, UniProt Q01892 1-262). The following applies: protein: recombinant; tags: N-terminal GST; dsDNA, one strand shown. The essentials: as §1
The target of another assay is T6, ELK3 (Homo sapiens, UniProt P41970 1-407).
T6 sequence: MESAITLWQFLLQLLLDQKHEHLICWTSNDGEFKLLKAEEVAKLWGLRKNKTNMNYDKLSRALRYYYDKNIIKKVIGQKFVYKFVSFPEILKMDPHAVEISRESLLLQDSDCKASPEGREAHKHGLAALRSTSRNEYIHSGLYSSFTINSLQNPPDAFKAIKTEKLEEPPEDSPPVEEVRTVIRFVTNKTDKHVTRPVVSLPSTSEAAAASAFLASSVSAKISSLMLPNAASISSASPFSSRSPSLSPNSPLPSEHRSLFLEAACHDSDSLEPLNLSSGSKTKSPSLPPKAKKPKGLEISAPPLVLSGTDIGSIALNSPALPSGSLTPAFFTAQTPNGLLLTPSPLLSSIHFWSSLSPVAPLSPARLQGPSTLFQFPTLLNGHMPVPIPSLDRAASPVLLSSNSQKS
The following applies: protein: recombinant; tags: N-terminal GST; dsDNA, one strand shown. The method in brief:
as §1

In the next assay the target is T7, FEV (Homo sapiens, UniProt Q99581 1-238).
T7 sequence: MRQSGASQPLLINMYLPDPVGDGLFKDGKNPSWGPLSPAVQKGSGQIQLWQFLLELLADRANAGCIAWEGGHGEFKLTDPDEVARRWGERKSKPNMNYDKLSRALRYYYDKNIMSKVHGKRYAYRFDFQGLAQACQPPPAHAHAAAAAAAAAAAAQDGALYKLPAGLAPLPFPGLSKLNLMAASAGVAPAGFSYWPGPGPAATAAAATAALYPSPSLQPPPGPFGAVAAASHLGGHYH
The following applies: protein: recombinant; tags: N-terminal GST; dsDNA, one strand shown. The essentials:
as §1

The target in another assay is ETV5 (Homo sapiens, UniProt P41161 1-510). To be noted: protein: recombinant; tags: N-terminal GST; dsDNA, one strand shown. The essentials: as §1
Another assay concerns the target HSF1 (Homo sapiens, UniProt Q00613 1-529). The following applies: protein: recombinant; tags: N-terminal GST; chain copies: 3; dsDNA, one strand shown. The essentials: as §1
The target in another assay is T8, SPIC (Homo sapiens, UniProt Q8N5J4 1-248).
T8 sequence: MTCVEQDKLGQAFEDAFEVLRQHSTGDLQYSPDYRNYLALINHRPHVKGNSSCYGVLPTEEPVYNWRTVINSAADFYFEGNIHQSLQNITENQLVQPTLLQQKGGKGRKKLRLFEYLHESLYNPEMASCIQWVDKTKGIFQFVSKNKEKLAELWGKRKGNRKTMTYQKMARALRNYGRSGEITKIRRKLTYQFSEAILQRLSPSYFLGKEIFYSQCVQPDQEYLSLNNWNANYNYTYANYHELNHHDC
To be noted: protein: recombinant; tags: N-terminal GST; dsDNA, one strand shown. The essentials: as §1

A further assay deals with ELF4 (Homo sapiens, UniProt Q99607 1-663). The following applies: protein: recombinant; tags: N-terminal GST; dsDNA, one strand shown. The essentials: as §1
For the next assay, the target named is T9, ELK4 (Homo sapiens, UniProt P28324-2 1-405).
T9 sequence: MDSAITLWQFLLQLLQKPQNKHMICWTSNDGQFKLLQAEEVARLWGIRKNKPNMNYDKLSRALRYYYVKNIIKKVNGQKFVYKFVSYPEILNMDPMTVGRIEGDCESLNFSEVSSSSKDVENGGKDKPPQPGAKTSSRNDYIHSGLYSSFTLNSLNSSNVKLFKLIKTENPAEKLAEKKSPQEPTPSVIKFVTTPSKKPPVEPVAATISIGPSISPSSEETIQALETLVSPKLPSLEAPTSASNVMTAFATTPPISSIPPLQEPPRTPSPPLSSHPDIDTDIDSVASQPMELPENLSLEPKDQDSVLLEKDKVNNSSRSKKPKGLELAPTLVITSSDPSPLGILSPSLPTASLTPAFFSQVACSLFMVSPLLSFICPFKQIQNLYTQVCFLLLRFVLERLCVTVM
The following applies: protein: recombinant; tags: N-terminal GST; dsDNA, one strand shown. The essentials: as §1

Another assay deals with T10, ETV2 (Homo sapiens, UniProt O00321 1-342).
T10 sequence: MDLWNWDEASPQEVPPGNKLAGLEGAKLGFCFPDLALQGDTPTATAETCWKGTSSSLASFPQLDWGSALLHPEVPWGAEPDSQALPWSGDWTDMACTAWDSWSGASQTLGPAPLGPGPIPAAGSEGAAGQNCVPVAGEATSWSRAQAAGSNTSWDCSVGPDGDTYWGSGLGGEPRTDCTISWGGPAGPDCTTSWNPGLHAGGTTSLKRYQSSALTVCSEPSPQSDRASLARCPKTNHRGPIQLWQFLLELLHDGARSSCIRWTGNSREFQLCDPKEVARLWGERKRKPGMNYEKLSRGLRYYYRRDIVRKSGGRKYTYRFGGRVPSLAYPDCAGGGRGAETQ
The following applies: protein: recombinant; tags: N-terminal GST; dsDNA, one strand shown. The essentials: as §1

In a further assay the target is T11, ELF3 (Homo sapiens, UniProt P78545 1-371).
T11 sequence: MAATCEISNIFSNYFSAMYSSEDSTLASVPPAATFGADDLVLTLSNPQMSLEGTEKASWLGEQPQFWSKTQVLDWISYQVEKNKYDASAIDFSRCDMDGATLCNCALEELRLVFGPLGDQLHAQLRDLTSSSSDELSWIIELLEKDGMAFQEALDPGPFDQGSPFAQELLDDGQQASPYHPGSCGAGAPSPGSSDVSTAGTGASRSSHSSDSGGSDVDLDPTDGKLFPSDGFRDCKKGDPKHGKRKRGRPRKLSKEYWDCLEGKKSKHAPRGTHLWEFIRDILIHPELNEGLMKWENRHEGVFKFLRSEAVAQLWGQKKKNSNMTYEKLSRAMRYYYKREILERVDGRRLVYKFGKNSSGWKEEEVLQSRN
To be noted: protein: recombinant; tags: N-terminal GST; dsDNA, one strand shown. The essentials:
as §1

For another assay, the target named is CRX (Homo sapiens, UniProt O43186 1-299). The following applies: protein: recombinant; tags: N-terminal GST; dsDNA, one strand shown. The method in brief:
as §1

Another assay addresses ETV1 (Homo sapiens, UniProt P50549 1-477). To be noted: protein: recombinant; tags: N-terminal GST; dsDNA, one strand shown. The essentials: as §1

Sequence of ETV5 (P41161 whole entry): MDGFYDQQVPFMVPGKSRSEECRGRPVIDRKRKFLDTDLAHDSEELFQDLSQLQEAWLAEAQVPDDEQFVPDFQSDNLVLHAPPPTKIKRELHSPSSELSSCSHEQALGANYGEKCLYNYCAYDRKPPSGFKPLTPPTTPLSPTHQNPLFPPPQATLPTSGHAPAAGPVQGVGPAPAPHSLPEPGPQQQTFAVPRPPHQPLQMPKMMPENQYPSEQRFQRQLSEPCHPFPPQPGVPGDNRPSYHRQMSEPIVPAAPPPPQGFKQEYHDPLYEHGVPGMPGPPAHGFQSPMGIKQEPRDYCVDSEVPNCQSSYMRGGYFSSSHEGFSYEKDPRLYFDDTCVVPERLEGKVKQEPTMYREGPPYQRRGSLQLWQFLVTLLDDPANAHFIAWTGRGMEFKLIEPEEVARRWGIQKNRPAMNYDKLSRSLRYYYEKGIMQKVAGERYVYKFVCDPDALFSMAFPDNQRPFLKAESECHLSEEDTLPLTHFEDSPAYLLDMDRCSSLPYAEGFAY
Sequence of CRX (O43186 whole entry): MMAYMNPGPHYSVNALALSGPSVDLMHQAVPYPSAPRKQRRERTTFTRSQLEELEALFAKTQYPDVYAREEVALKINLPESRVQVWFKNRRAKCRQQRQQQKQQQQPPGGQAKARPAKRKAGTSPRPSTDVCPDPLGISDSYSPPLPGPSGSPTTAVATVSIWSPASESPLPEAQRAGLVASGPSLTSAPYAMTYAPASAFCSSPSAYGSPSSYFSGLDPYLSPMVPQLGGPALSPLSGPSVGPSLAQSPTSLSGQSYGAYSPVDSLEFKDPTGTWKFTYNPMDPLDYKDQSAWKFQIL
Sequence of ELF1 (P32519 whole entry): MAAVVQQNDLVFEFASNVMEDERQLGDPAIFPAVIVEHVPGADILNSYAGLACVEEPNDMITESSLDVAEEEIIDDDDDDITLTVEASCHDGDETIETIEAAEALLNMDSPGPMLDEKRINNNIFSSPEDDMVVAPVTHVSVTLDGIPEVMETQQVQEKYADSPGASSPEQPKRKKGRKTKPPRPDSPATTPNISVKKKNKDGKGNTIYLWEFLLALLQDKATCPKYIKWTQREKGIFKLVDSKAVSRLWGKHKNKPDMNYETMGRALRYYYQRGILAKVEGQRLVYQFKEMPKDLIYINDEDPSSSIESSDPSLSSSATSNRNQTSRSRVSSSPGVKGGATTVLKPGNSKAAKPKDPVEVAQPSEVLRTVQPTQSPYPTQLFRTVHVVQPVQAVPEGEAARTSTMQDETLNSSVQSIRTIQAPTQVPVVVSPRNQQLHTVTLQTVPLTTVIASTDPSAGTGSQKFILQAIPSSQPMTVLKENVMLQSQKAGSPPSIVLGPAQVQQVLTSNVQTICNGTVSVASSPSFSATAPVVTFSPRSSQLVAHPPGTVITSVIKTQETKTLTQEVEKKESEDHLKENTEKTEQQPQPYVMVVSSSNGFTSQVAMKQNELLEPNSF
Sequence of HSF1 (Q00613 whole entry): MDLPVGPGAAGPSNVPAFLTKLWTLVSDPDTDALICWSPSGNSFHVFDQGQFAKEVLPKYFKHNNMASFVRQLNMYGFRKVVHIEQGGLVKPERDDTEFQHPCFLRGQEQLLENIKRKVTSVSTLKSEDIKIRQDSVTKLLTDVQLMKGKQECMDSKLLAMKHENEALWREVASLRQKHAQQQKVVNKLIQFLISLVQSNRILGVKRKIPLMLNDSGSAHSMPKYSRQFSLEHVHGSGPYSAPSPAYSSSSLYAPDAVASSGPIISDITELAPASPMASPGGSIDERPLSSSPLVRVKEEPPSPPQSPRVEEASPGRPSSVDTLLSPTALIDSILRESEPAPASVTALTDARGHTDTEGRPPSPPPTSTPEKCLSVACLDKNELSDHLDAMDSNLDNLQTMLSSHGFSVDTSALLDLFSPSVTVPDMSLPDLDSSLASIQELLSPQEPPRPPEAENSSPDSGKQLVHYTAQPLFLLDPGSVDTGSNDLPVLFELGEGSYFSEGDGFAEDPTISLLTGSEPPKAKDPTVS
Sequence of SPIB (Q01892 whole entry): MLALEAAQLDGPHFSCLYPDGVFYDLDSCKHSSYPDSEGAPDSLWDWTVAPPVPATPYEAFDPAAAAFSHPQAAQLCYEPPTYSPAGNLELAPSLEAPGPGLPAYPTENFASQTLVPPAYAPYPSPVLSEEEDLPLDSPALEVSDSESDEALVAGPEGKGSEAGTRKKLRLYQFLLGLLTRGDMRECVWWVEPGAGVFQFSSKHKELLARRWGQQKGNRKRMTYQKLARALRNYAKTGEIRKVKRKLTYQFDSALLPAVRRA
Sequence of ELF4 (Q99607 whole entry): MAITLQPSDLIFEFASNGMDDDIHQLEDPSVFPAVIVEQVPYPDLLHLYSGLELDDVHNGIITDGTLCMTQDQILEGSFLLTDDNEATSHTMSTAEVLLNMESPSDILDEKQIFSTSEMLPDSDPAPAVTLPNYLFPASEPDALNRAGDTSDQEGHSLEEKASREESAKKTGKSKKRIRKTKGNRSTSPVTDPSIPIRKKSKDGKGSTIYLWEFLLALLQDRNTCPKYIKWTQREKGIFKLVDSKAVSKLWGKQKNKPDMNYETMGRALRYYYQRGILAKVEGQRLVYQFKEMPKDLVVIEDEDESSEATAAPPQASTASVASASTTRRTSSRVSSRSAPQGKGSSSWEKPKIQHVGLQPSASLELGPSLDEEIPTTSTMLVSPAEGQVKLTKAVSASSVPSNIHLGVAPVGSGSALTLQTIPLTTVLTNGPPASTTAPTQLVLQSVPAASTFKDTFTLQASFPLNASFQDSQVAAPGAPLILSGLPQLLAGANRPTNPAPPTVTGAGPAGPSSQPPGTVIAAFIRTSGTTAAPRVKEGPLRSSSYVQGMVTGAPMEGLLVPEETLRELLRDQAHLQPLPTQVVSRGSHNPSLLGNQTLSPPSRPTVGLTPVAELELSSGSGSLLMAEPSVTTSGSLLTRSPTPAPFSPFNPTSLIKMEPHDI
Sequence of ETV1 (P50549 whole entry): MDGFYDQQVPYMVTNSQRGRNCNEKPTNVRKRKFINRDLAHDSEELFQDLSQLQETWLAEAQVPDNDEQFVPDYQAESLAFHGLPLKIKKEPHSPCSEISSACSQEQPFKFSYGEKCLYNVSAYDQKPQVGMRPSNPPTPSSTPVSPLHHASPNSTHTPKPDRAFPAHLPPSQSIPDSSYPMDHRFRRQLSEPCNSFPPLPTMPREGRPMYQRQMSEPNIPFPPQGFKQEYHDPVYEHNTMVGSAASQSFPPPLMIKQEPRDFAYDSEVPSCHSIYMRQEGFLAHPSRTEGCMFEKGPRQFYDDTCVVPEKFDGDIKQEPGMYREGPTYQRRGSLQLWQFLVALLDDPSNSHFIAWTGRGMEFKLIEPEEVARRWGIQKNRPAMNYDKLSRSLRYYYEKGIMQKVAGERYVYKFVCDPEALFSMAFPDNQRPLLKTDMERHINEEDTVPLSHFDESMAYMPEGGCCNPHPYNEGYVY

For the sequence ATTAGC, the binding signal was 1.17 fold enrichment (6-mer frequency, TF over GST control) with FLI1; 1.08 fold enrichment (6-mer frequency, TF over GST control) with ELK1; 1.08 fold enrichment (6-mer frequency, TF over GST control) in the assay with GABPA; 1.15 fold enrichment (6-mer frequency, TF over GST control) with ERG; 1.11 fold enrichment (6-mer frequency, TF over GST control) with ELF1; 1.07 fold enrichment (6-mer frequency, TF over GST control) with EHF. The binding signal was 1.03 fold enrichment (6-mer frequency, TF over GST control) with SPIB; 1.09 fold enrichment (6-mer frequency, TF over GST control) with ELK3; 1.05 fold enrichment (6-mer frequency, TF over GST control) in the assay with FEV; 1.04 fold enrichment (6-mer frequency, TF over GST control) with ETV5; 1.87 fold enrichment (6-mer frequency, TF over GST control) in the assay with HSF1; 1.22 fold enrichment (6-mer frequency, TF over GST control) with SPIC. For the same sequence, the binding signal in the assay with ELF4 was 1.15 fold enrichment (6-mer frequency, TF over GST control); with ELK4, 1.14 fold enrichment (6-mer frequency, TF over GST control); with ETV2 it was 1.13 fold enrichment (6-mer frequency, TF over GST control); with ELF3, 1.14 fold enrichment (6-mer frequency, TF over GST control); with CRX, 2.83 fold enrichment (6-mer frequency, TF over GST control); with ETV1, 1.16 fold enrichment (6-mer frequency, TF over GST control).
